# Many of the other results were omitted from the sample, so hits are more common in it than they were.
# Giardia FBPA inh – blocks Giardia fructose-bisphosphate aldolase activity | A8B2U2 | purified Giardia FBPA | Potency, µM (titrated, usually from 59.6 µM), without a hit: at the highest dose activity, negative = inhibition, most hits filed as inhibitors | 0.71% of 290,000 active | AID 2451; further: potency means the concentration at half of the fitted maximal effect; on the % scale 0 is the no-effect control and ±100 the full control effect; nearly all actives have a fitted effect of over 55% in size
# Target sequence (A8B2U2 whole entry, looked up): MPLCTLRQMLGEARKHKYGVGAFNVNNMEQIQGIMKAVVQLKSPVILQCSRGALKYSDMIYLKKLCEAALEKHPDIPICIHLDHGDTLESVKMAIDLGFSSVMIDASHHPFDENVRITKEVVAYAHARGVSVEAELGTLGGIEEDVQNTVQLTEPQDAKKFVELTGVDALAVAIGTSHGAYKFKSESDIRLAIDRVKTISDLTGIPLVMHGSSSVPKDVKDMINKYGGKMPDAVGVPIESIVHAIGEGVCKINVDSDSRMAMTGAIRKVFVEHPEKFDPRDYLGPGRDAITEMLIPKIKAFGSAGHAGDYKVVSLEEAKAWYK
#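 Giardia FBPA (40 nM reagent) was preincubated 10 min at RT with compound (up to 57.5 uM final), then substrate plus GAPDH/TPI/NAD/arsenate coupling system with diaphorase/resazurin was added; resorufin fluorescence (525/598 nm) was read after 20 min.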
# Shiga toxin inh – Shiga toxin inhibition; inhibition, % at 38.7 µM; 9.2% of 290,000 active; Vero cells, Shiga toxin protein synthesis inhibition reporter; AID 2315; in the data active means inhibition mostly above about 28%, no sharp cut-off; inactive means mostly below about 43%; further: 0% is about no effect
# Sm TGR inh – blocks Schistosoma mansoni thioredoxin glutathione reductase. Q962Y6. purified TGR, DTNB reduction, TNB absorbance 405 nm. Potency, µM (highest dose often 114 µM), inactives show at the highest dose activity change, negative = inhibition, actives largely listed as inhibitors. 3% of 360,000 active. AID 485364; further: potency means the concentration at half of the fitted maximal effect; on the % scale 0 is the no-effect control and ±100 the full control effect; nearly all actives have a fitted effect of over 60% in size
#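 First, TGR (20 nM dispensed) and NADPH were mixed with compound. Second, a 15 min room-temperature incubation followed. Third, further NADPH and then DTNB were added to start the reaction. Finally, TNB absorbance was monitored kinetically.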
# TbPYK inhibitor – T. brucei pyruvate kinase inhibition. TbPYK enzyme, Kinase-Glo Plus ATP luminescence, 45 min. 0.12% of 410,000 active. Potency, µM (series often up to 76.8 µM), inactives show at the top dose activity, negative = inhibition, actives largely listed as inhibitors. Q57TT1; further: potency means the concentration at half of the fitted maximal effect; on the % scale 0 is the no-effect control and ±100 the full control effect; nearly all actives have a fitted effect of over 50% in size
#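 ADP (130 uM final) triggers the TbPYK reaction after compound addition; incubation is 45 min at room temperature. Kinase-Glo Plus is then added and luminescence imaged. Normalized data are fitted to concentration-effect curves.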
# LmPK inh – blocks Leishmania mexicana pyruvate kinase activity; purified LmPK, Kinase-Glo ATP luminescence, 1 h; Potency, µM (highest dose often 57.5 µM), for inactives: at the top dose activity change, negative = inhibition, hits mostly inhibitors; 0.37% of 290,000 active; AID 1721; Q27686; further: potency means the concentration at half of the fitted maximal effect; on the % scale 0 is the no-effect control and ±100 the full control effect
#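 In 50 mM imidazole pH 7.2 with 7 mM MgCl2, LmPK (0.1 nM) turned over PEP (0.5 mM) and ADP (0.1 mM) for 1 h at room temperature. Luciferase read-out of ATP.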
# Cycloheximide cs – counter-screen hit for Shiga toxin inhibitors, cycloheximide. cell reporter, cycloheximide protein synthesis inhibition counterscreen. max response, %. 12% of 300,000 active. AID 2314; in the data active means max response mostly above about 13%, no sharp cut-off; inactive means mostly below about 14%; further: read at 38.3 µM for the half of the compounds with a filed dose; 0% is about no effect
# * marks the source's active call; other numbers are inactive results; ? = inconclusive; . = no result given; + = active, no number; [ ] = another dose, or the depositor's remark. Unless noted, the call rests on the fitted dose curve; in most records, active means well fitted curve in the direction sought with a large enough effect; inconclusive means small, poorly fitted or top-dose-only effect, or another doubt; inactive means no such curve, though single readings can be large; an effect the other way counts as inactive or inconclusive.
SMILES,Giardia FBPA inh,Shiga toxin inh,Sm TGR inh,TbPYK inhibitor,LmPK inh,Cycloheximide cs
CSc1nc(N)n2nc(-c3ccc(Cl)cc3)cc2n1,3%,86*,-4%,0%,-26%,47*
COc1cc2c(cc1NC(=O)COC(=O)C(CCSC)NC(=O)c1ccccc1Cl)oc1ccccc12 (configuration not stated),5%,+,4%,-5%,-1%,15
Cc1cccc(CNC(=O)Cc2csc3ccccc23)c1,.,75*,-4%,0%,.,63*
CNS(=O)(=O)c1cn(CC(=O)N2CCN(c3cccc(C)c3C)CC2)cc1S(=O)(=O)NC,.,.,0%,6%[15.4 µM],.,.
CC(C)C(=O)N1c2nc(C(C)C)nn2C2(CCCCC2)[C@@H]2CCCC[C@@H]21,.,.,-2%,2%,.,.
CCn1nc(C(=O)NNC(=O)CCOc2cc(C)ccc2C)c2ccccc2c1=O,1%,-2,-24%,-5%,-1%,-6
COc1cc(S(=O)(=O)N2CCN(C(=O)c3ccco3)CC2)ccc1Cl,14%,.,-1%,3%,8%,-2
Cc1ccc(NC(=O)Cn2c(=O)n(Cc3nc(C)no3)c(=O)c3cc4c(cc32)OCO4)cc1,.,.,8%,3%,.,.
C=CCn1c(C)cc(C(=O)CSc2nc3ccccc3o2)c1C,-9%,110*,-13%,-9%,-5%,62*
COc1ccc(C(=O)CC(=O)C(=O)Nc2ccccc2C(F)(F)F)cc1,-2%,5,-1%,1%,-1%,0
Cc1ccc(Cn2nnc3c(=O)[nH]c(C4CCN(S(=O)(=O)Cc5ccccc5)CC4)nc32)cc1,2%,78*,-16%,0%,-4%,31*
O=C(Nc1ccc(Br)cc1)c1ccc2ncsc2c1,5%,89*,-7%,-21%,5%,50*
O=C(OCC(=O)N1CCc2ccccc21)c1ccccn1,2%,52,.,-4%,-7%,32*
CCc1ccc(OCC(=O)N/N=C/c2ccc(OS(=O)(=O)c3ccc(C)cc3)c(OC)c2)cc1,4%,9,0%,-15%,3%,13*
CC1CCc2c(sc(NC(=O)c3ccc(Cl)cc3Cl)c2C#N)C1 (configuration not stated),.,.,5%,1%,.,.
COC(=O)c1ccccc1NC(=O)Nc1ccc2c(c1)OCO2,0%,61,-12%,0%,3%,16*
Cc1cc(C=C2C(=O)NC(=O)NC2=O)c(C)n1-c1ccc2c(c1)OCO2,-8%,-5,?,9%,-17%,-3
COc1cc(CNCCc2ccccc2)ccc1OCC(N)=O,-2%,-10,-5%,-5%,-5%,1
Cc1ccnc(Sc2ccc([N+](=O)[O-])cc2[N+](=O)[O-])n1,-6%,-16,?,4%,-5%,-6
CCCCNC(=O)/C(=C\c1ccc([N+](=O)[O-])o1)NC(=O)c1ccccc1,-6%,50,45µM*,-2%,10%,16
Cc1ccc(SC[C@H](Cc2ccccc2)N2CCN(CCc3ccccc3)CCC2=O)cc1,-2%,13,-33%,7%,2%,-2
CN(C)CCN(C(=O)c1ccc(S(=O)(=O)N(C)c2ccccc2)cc1)c1nc2cc3c(cc2s1)OCCO3,-8%,61*,9%,1%,5%,22*
c1ccc(-c2nnc3n2CCCC3)cc1,2%,4,6%,5%,0%,-4
CC(=O)NC(Cc1c[nH]c2ccccc12)C(=O)OCC(=O)Nc1cc(C)on1 (configuration not stated),5%,-7,-14%,1%,4%,-2
c1ccc(COc2ncnc3c2ncn3CCCNCc2cccs2)cc1,.,.,.,0%,.,.
SMILES,Giardia FBPA inh,Shiga toxin inh,Sm TGR inh,TbPYK inhibitor,LmPK inh,Cycloheximide cs
Brc1ccc(OCc2nc3ccccc3[nH]2)cc1,-28%,94*,-2%,0%,-2%,55*
CCOc1ccc(C(C)=O)cc1COc1cccnc1[N+](=O)[O-],-4%,-1,35µM*,-7%,-2%,-3
Cc1ccc(CSC2=Nc3ccccc3C3=NC(CC(=O)NCc4cccs4)C(=O)N23)cc1 (configuration not stated),.,.,12%,-9%,.,.
Cc1cccc(NC(=O)c2ccc(F)c(S(=O)(=O)NCc3ccco3)c2)c1,.,84*,28µM*,-12%,-12%,44*
O=C(N1CCOCC1)N1CCN(c2nc(-c3ccc(F)cc3)cs2)CC1,0%,-3,-2%,7%,0%,10
CC(=O)NC(c1ccco1)c1cc(Cl)c2ccc(N(C)C)nc2c1O (configuration not stated),.,.,4µM*,.,.,.
Cc1cccc(C)c1NC(=S)NC(=O)c1ccc(Br)o1,-12%,2,.,-20%,1%,-3
NS(=O)(=O)c1ccc(NC(=O)CSc2ncn[nH]2)cc1,0%,-14,10%,-6%,1%,1
O=C(NCc1ccc(-c2nc3ccccc3s2)cc1)c1ccco1,5%,71*,-11%,-9%,-9%,34*
CCOC(=O)CNC(c1ccccc1)c1cc(Br)ccc1NC(=O)CCN1CCOCC1 (configuration not stated),-2%,13,6.3µM*,-22%,1%,15
COc1cc(NC(=O)Nc2nnc(N3CCCCCC3)s2)cc(OC)c1,.,.,?,-12%,.,.
O=[N+]([O-])c1ccc(O)c(/C=N/n2c(-c3ccccc3)n[nH]c2=S)c1,?,.,-5%,?,0%,-1
C/C(=N\Nc1nccnc1Cl)c1ccc(Cl)c(Cl)c1,?,.,-9%,4%,-1%,29*
CCOC(=O)COc1ccc2c(c1)c(C(C)=O)c(C)n2-c1ccc(OC)cc1,-7%,145*,5%,1%,0%,63
NS(=O)(=O)c1ccc(N/N=C/c2ccc3c(c2)OCO3)c([N+](=O)[O-])c1,1%,7,1%,1%,-10%,12
COc1ccccc1C(=O)COC(=O)/C(=C/c1ccccc1)NC(C)=O,.,.,-24%,-3%,.,.
